In PubChem BioAssay (NCI) one finds growth data, which are given here for 38 molecules.

The structures appear in SMILES notation. “And” between values parts separate entries of the source, which are not always exact repeats. Identical values can stand only once. About 83,000 compounds went through this panel and 20% of them were active in at least one assay; those are over-represented in the sample as a whole.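 Cell lines were cultured in 96-well plates, exposed to a single compound concentration, and assessed for percent growth 48 hours later.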 The source made the active and inactive calls.

The first assay has as its system M14 melanoma. In words: NCI-60 one-dose screen, 48 h (100 = growth as untreated, 0 = no growth, -100 = all killed). As to conditions: 10 µM. As for the experimental part:
Growth inhibition of the M14 human tumor cell line is measured as a screen for anti-cancer activity. Cells are grown in 96 well plates and exposed to the test compound for 48 hours. Compounds are tested at a single concentration, which is 10^-5 M for most compounds. The reported endpoint is percent growth (GI% or GIPRCNT), where numbers from 0 - 100% represent growth inhibition, and numbers from -100% - 0 represent cell death. For example, a value of 40 represents 60% growth inhibition. A value of 0 means no net growth occurred over the course of the experiment. A value of -40 indicates 40% of cells at the beginning of the experiment died by the end of the experiment. A value of -100 means all cells are dead at the end of the experiment.
NCI-60 Human Tumor Cell Lines Screen was performed using the standard one-dose NCI protocol, which is described in more detail at https://dtp.cancer.gov/discovery_development/nci-60/default.htm.
Compounds with GIPRCNT values below 10 were considered active. Activity score was based on GIPRCNT using the following formula: […]
Score is 0 for GIPRCNT values of 100 or above, 50 for GIPRCNT values of 0, and 100 for GIPRCNT values of -100.
With `CC(=O)/C=C/c1ccc(OCc2ccc(Cl)cc2)cc1`, the growth was 98.2% (inactive). Same read-out and setting: the value for `COc1ccc(C(=O)/C=C/c2ccc(OCc3cccc(C(F)(F)F)c3)c(OC)c2)cc1OC` was 85.3% (inactive).

Staying with this assay, now noted: 10 µM unless noted.
For the molecule `COc1cc(F)c(/C=C/c2cc(/C=C/c3cc(OC)c(OC)cc3F)n(-c3cc(F)cc(F)c3)n2)cc1OC`, the growth is -19.5% (active). Still for that read-out and setting: then `OCCN1CCN(CC/C=C2\c3ccccc3Sc3ccc(Cl)cc32)CC1`, with -98.7% (active) and -88.3% (active); and `Nc1ncnc2c1C(c1ccc([N+](=O)[O-])cc1)c1sc3c(F)cccc3c1O2` (stereo not given), with 112% (inactive). Still for that read-out and setting: then `COC1=CC(=O)C(OC)=C(O)C1=O`, with 97.2% (inactive); and `C=C(C)[C@@H]1CC[C@]2(C(=O)N3CCN(C)CC3)CC[C@]3(C)[C@H](CC[C@@H]4[C@@]5(C)CC(CCCNC(C)=O)(CCCNC(C)=O)[C@H](OC(C)=O)C(C)(C)[C@@H]5CC[C@]43C)[C@@H]12`, with 104% (inactive).

Consider `C#CCOCC1CN(C)C(=O)O1` (stereo not given), for which the growth was 107% (inactive). The same measure, in the same setting: then `CC(=O)c1c(C)nc2ccccc2c1/C=C/c1cccc(C)c1`, with 46.3% (inactive); and `CC[C@H](C)[C@H](NC(=O)[C@@H](N)CCC(N)=O)C(=O)N[C@@H](Cc1ccc(O)cc1)C(=O)N[C@@H](CCCCN)C(=O)N[C@@H](CCCCN)C(=O)N[C@@H](Cc1ccc(O)cc1)C(=O)N[C@@H](CCCNC(=N)N)C(=O)N[C@H](C(=O)N[C@@H](Cc1c[nH]c2ccccc12)C(=O)N[C@@H](Cc1ccc(O)cc1)C(=O)N[C@@H](CCCNC(=N)N)C(=O)N[C@@H](CCCCN)C(=O)N[C@@H](C)C(=O)N[C@@H](Cc1c[nH]c2ccccc12)C(=O)N[C@@H](CCCCN)C(=O)N[C@H](C(=O)N[C@@H](CC(C)C)C(=O)NCC(=O)N[C@@H](CCCCN)C(=O)N[C@H](C(N)=O)C(C)C)C(C)C)[C@@H](C)O`, with -11.8% (active); and `CCOc1ccc(N2C(N)=NC(N)=NC2(C)C)cc1`, with 24.2% (inactive) and 89.3% (inactive). On the same count and under the same terms, the value for `Cc1ccc2c(c1)C(C)Cc1c(ncnc1-n1cnc3cc(C)ccc31)N2C` (stereo not given) was 17.7% (inactive); that for `C=C1C(=O)O[C@H]2[C@H]1CC/C(COC(=O)NCc1ccc(Cn3c(=O)sn(CCCI)c3=O)cc1)=C\CC[C@@]1(C)O[C@@H]21` was -42% (active). Turning to `COC(=O)/C=C1/SC(=Nc2ccc([N+](=O)[O-])cc2)N(CCc2c[nH]c3ccccc23)C1=O`, the growth is 52% (inactive). Same read-out and setting: then `CC1(C)C(N)=Nc2cc(OCCCCN3Cc4ccccc4C3)c(OCC3CC3)cc21`, with -53.1% (active). Same read-out and setting: the value for `COc1ccc(-c2nnc3n(C)c(=O)c4ccccc4n23)cc1O` was 3.13% (active). On the same count and under the same terms, the value for `C[C@@H]1CC[C@@H]2[C@@H]1[C@H](OC(=O)/C=C/c1ccccc1)[C@]1(c3ccccc3)C[C@@H](NC(=O)CO)[C@@]2(C)O1` was 105% (inactive); that for `COc1ccc(Cn2cc(C(=O)Nc3cccnc3Nc3ccccc3)nn2)cc1` was 106% (inactive). For `CCOC(=O)CCCn1c(-c2ccccc2)cc(-c2ccccc2)c(C#N)c1=O`, the growth was 86.8% (inactive).

Take `O=C(NNc1ccccc1)c1ccccc1`: the growth was 53.9% (inactive) and 38.5% (inactive). Still for that read-out and setting: the value for `c1ccc(Cc2cccc[n+]2C(c2ccccc2)c2ccccc2)cc1` was 59.8% (inactive).

`COc1ccc(Oc2nc(Nc3ccc(N4CCOCC4)cc3)ncc2NC(=O)c2cccc(C(F)(F)F)c2)cc1`: the growth is 80.7% (inactive). Still for that read-out and setting: then `O=c1cc(N/N=C/c2ccc(F)cc2)c2cc(Cl)ccc2[nH]1`, with 81.2% (inactive); and `N#CC1C(=O)c2ccccc2C1c1ccccc1` (stereo not given), with 104% (inactive) and 105% (inactive). Same read-out and setting: the value for `Nc1nc(Cl)nc2c1ncn2C1OC(CO)C(O)C1O` (stereo not given) was -14% (active) and 4.59% (active); that for `CC(=O)c1nn(-c2ccccc2)/c(=N/N=Cc2cn(-c3ccccc3)nc2-c2cc3ccccc3oc2=O)s1` was 97.4% (inactive); that for `Nc1ccccc1SC(CC(=O)c1ccccc1)c1ccc([N+](=O)[O-])cc1` (stereo not given) was 108% (inactive) and 85.8% (inactive). On the same count and under the same terms, the value for `COc1cc(N=Nc2ccc(O)c3ncccc23)c2ncccc2c1` was 25.9% (inactive). On to `CC(C)(C)CC(N)=O`, for which the growth is 92% (inactive).

In the case of `N=C1/C(=C2\NC3C=CC=CC3S2)C(c2ccc(Cl)cc2)C2C(=O)N(c3ccccc3)C(=S)N12` (stereo not given), the growth was 102% (inactive).

In the case of `CCNC(=S)n1nc(SC)c(C(=O)OCC)c1N`, the growth is 107% (inactive). As to `COc1cc(/C=C2\CCC/C(=C\c3cc(CN4CCCC4)c(O)c(OC)c3)C2=O)cc(CN2CCCC2)c1O`, the growth is 19.6% (inactive). For the molecule `O=S(=O)(O)c1ccc(N=Nc2ccc(N=Nc3cccc4ccccc34)c(S(=O)(=O)O)c2)cc1`, the growth is 99.5% (inactive).

For `COc1ccc(C(=O)c2ccc(OC)c(OC)c2OC)cc1`, the growth was 24.5% (inactive) and 16.9% (inactive).

For the molecule `Cc1ccc(S(=O)(=O)OC[C@@]2(C)CC[C@]3(C)CC[C@]4(C)C(=CC[C@@H]5[C@@]6(C)CCCNC(C)(C)[C@@H]6CC[C@]54C)[C@@H]3C2)cc1`, the growth is -68.5% (active). The same measure, in the same setting: the value for `COc1ccc2c(c1)CCNC21C(=O)Nc2c(Br)cc(Br)cc21` (stereo not given) was 97.7% (inactive). For the molecule `O=c1ccc2nc(-c3ccccn3)nn(-c3ccccc3)c-2c1`, the growth is 90.3% (inactive).

Take `O=C(N/N=C/c1ccc(O)cc1O)c1cccc(Nc2ccnc(C(F)(F)F)c2)c1`: the growth is -1.76% (active).

The same assay, now with this note: 100 µM.
Take `CC(=O)/C=C/c1ccc(OCc2ccc(Cl)cc2)cc1`: the growth was 36.1% (inactive). The same measure, in the same setting: the value for `COc1ccc(C(=O)/C=C/c2ccc(OCc3cccc(C(F)(F)F)c3)c(OC)c2)cc1OC` was 35.4% (inactive).
